Experiment: cellular ROS inducers, fluorescent dye readout – U2OS cells, fluorescence, dry powder, set 2, dose response (AID 624442)
Settings: U2OS ROS induction, H2DCF-DA fluorescence, stronger effect = higher value; at 38 µM unless noted;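 active = activation curve reaches 40% at a concentration no higher than the top valid dose tested; inactive = signal falling instead of rising, plus the rest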

Max activation, inactive:
Nc1nc(SCc2ccccc2)ns1 14.6% [at 5 µM]
Cc1ccccc1CSc1n[nH]c(N)n1 25.1% [at 1.2 µM]
O=C(Nc1nc(SCc2ccccc2)ns1)C1CCC1 30.8%
O=C(Nc1nc(SCc2ccccc2)ns1)C1CC=CCC1 (configuration not stated) 65.2%
Nc1nc(SCc2ccccc2Cl)ns1 17.6% [at 5 µM]
Nc1nc(SCc2ccc(Cl)cc2Cl)ns1 32.3% [at 0.3 µM]
Nc1nc(SCc2ccc(F)cc2)ns1 15.9% [at 1.2 µM]
Cc1ccccc1CSc1nsc(N)n1 27.9% [at 19.5 µM]
Cc1cccc(CSc2nsc(N)n2)c1 24.3% [at 19.5 µM]
O=C(Nc1ccccc1)Nc1nc(SCc2ccccc2)ns1 11.1%
Nc1nc(S(=O)(=O)Cc2ccccc2)ns1 18.5% [at 0.6 µM]
Cc1ccccc1CSc1nnc(N)s1 16.2% [at 19.5 µM]
